This passage reports AC50 and outcome results from PubChem BioAssay (EPA / NIEHS).

Assay [1] can be described thus: CPHEA_Stoker_NIS_Cytotoxicity: Cytotoxicity Assessment for CPHEA's Radioactive Iodide Uptake (RAIU) Assay for Sodium/Iodide Symporter (NIS) Inhibition, Stoker and Laws Labs (AID 2283897).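 As to AC50: active means loss of ATP signal versus DMSO meaning cytotoxicity.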 In a few lines: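 hNIS-HEK293T-EPA human kidney cells were exposed for 2 hours at room temperature to test chemicals (0.001–100uM, 0.5% final DMSO) in HEPES-buffered HBSS, pH 7.4. Viability was read as ATP content by luciferase bioluminescence, loss of signal versus DMSO.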

Assay [2] in a line: CEETOX_H295R_11DCORT_noMTC: CeeTox H295R High-throughput Steroidogenesis Assay for 11-Deoxycortisol (11DCORT), maximum tolerated concentration (MTC) filtered results only (AID 2283911; active = hit-call score of the fitted dose curve at least 0.9, where 1 is the maximum; inactive = score below 0.9). The settings on record: actives raise or lower the signal. An outline of the steps:
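Steroidogenesis was stimulated in H295R cells with 10 uM forskolin for 48 h before a 48 h chemical exposure. Secreted 11-deoxycortisol was measured by tandem mass spectrometry and fitted bidirectionally against DMSO controls.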

Assay [3] can be described thus: CEETOX_H295R_OHPREG_noMTC: CeeTox H295R High-throughput Steroidogenesis Assay for OH-Pregnenolone (OHPREG), maximum tolerated concentration (MTC) filtered results only (AID 2283912; active = hit-call score of the fitted dose curve at least 0.9, where 1 is the maximum; inactive = score below 0.9). The settings on record: actives raise or lower the signal. In a few lines:
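Medium 17alpha-hydroxypregnenolone quantified by reverse-phase HPLC-MS/MS after 48 h chemical exposure of forskolin-prestimulated (10 uM, 48 h) H295R, 0.1% DMSO final. Fitting bidirectional relative to DMSO; no maximum-tolerated-concentration filtering applied.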

The nature of assay [4]: CEETOX_H295R_OHPROG_noMTC: CeeTox H295R High-throughput Steroidogenesis Assay for OH-Progesterone (OHPROG), maximum tolerated concentration (MTC) filtered results only (AID 2283914; active = hit-call score of the fitted dose curve at least 0.9, where 1 is the maximum; inactive = score below 0.9). The settings on record: actives raise or lower the signal. An outline of the steps: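 After 48 h forskolin (10 uM) prestimulation, H295R adrenal cells received test chemical in 0.1% DMSO for 48 h. Medium 17alpha-hydroxyprogesterone was MTBE-extracted and measured by HPLC-MS/MS; gain or loss relative to DMSO, no MTT-based MTC filtering.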

Assay [5] is described as follows: CEETOX_H295R_CORTISOL_noMTC: CeeTox H295R High-throughput Steroidogenesis Assay for Cortisol, maximum tolerated concentration (MTC) filtered results only (AID 2283916; active = hit-call score of the fitted dose curve at least 0.9, where 1 is the maximum; inactive = score below 0.9). The settings on record: actives raise or lower the signal. An outline of the steps:
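Cortisol secretion measured by LC-MS/MS after 48 h chemical treatment (final 0.1% DMSO) of forskolin-primed (10 uM, 48 h) H295R cells; gain or loss fitted relative to DMSO, without maximum-tolerated-concentration filtering.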

A short description of assay [6]: CEETOX_H295R_CORTIC_noMTC: CeeTox H295R High-throughput Steroidogenesis Assay for Corticosterone (CORTIC), maximum tolerated concentration (MTC) filtered results only (AID 2283917; active = hit-call score of the fitted dose curve at least 0.9, where 1 is the maximum; inactive = score below 0.9). The settings on record: actives raise or lower the signal. An outline of the steps:
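Human adrenal H295R cells were prestimulated 48 h with 10 uM forskolin, then exposed 48 h to chemical in 0.1% DMSO. Medium corticosterone was MTBE-extracted and quantified by HPLC-MS/MS; bidirectional fits versus DMSO, concentrations not MTC-filtered.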

The nature of assay [7]: CEETOX_H295R_DOC_noMTC: CeeTox H295R High-throughput Steroidogenesis Assay for DOC, maximum tolerated concentration (MTC) filtered results only (AID 2283918; active = hit-call score of the fitted dose curve at least 0.9, where 1 is the maximum; inactive = score below 0.9). The settings on record: actives raise or lower the signal. An outline of the steps: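 11-Deoxycorticosterone secreted by human adrenal H295R cells quantified by HPLC-MS/MS after 48 h chemical exposure (0.1% DMSO), following 48 h 10 uM forskolin prestimulation. Concentrations not filtered by MTT-derived MTC; bidirectional fitting.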

Assay [8] in a line: CEETOX_H295R_PROG_noMTC: CeeTox H295R High-throughput Steroidogenesis Assay for Progesterone (PROG), maximum tolerated concentration (MTC) filtered results only (AID 2283920; active = hit-call score of the fitted dose curve at least 0.9, where 1 is the maximum; inactive = score below 0.9). The settings on record: actives raise or lower the signal. In a few lines: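 Progesterone secreted into medium was measured by HPLC-MS/MS after MTBE extraction, following 48 h chemical exposure (0.1% DMSO) of forskolin-prestimulated (10 uM, 48 h) H295R adrenal cells. Gain or loss fitted against DMSO; no MTC filtering.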

Assay [9] has as its target PGR (gene 5241) (UniProt P06401). Nature of the assay: TOX21_PR_BLA_Followup_Agonist_ratio: Tox21 HEK293 Progesterone Receptor (PR) Agonism Beta-lactamase Follow-Up Assay, Ratio (AID 2283933). An outline of the steps:
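Beta-lactamase reporter readout: ratio of cleaved (ch2) to uncleaved (ch1) substrate after 2 h room-temperature loading, following 16 h compound exposure at 37C. Cells were PR-UAS-bla HEK293T in 2% charcoal-stripped FBS medium. Viability was multiplexed by CellTiter-Glo.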

For assay [10] the target is unchanged. Nature of the assay: TOX21_PR_BLA_Followup_Antagonist_ratio: Tox21 HEK293 Progesterone Receptor (PR) Antagonism Beta-lactamase Follow-Up Assay, Ratio (AID 2283934).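 Also: PR-UAS-bla HEK293T cells stimulated with 1 nM R5020 agonist for 16 hr.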 In a few lines:
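Readout is the blue/green (ch2/ch1) substrate cleavage ratio after 2 hours at room temperature, following 16 hr co-treatment of PR-bla HEK293T cells with compound and 1nM promegestone. Multiplexed CellTiter-Glo viability flags cytotoxicity; DMSO baseline.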

The nature of assay [11]: TOX21_PR_BLA_Followup_Agonist_viability: Viability Assessment in the Tox21 HEK293 Progesterone Receptor (PR) Agonism Beta-lactamase Follow-Up Assay (AID 2283935).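 Also: signal loss means lower viability so actives are cytotoxic.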 An outline of the steps:
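Run multiplexed with the beta-lactamase FRET read, this endpoint measures ATP by CellTiter-Glo luminescence (30 min, room temperature). PR-UAS-bla HEK293T cells received compound 6 hr after plating and were then incubated 16 hr at 37C in 2% stripped serum.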

Assay [12] is described as follows: TOX21_PR_BLA_Followup_Antagonist_viability: Viability Assessment in the Tox21 HEK293 Progesterone Receptor (PR) Antagonism Beta-lactamase Follow-Up Assay (AID 2283936).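 Also: cells exposed to compound with R5020 agonist for 16 h; hits lower the luminescence signal meaning cytotoxicity.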 An outline of the steps:
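PR-UAS-bla HEK293T cells in medium with 2% charcoal-stripped FBS were treated with compounds plus R5020 for 16 hr at 37C. After the beta-lactamase read, CellTiter-Glo was added to the same wells and luminescence read after 30 min at room temperature.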

Assay [13] deals with PGR (gene 5241) (UniProt P06401). Nature of the assay: TOX21_PR_LUC_Followup_Agonist: Tox21 HEK293 Progesterone Receptor (PR) Agonism Luciferase Follow-Up Assay (AID 2283937; active = hit-call score of the fitted dose curve at least 0.9, where 1 is the maximum; inactive = score below 0.9). In a few lines: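 Agonism scored as luciferase induction over DMSO, read by ONE-Glo after 30 min at RT. Compounds were incubated 16 h at 37C on HEK293-PR-A-luc cells (3,000/well, pre-plated 5 h) previously grown 5 days in charcoal-stripped serum.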

Assay [14] shares this target. Description: TOX21_PR_LUC_Followup_Antagonist: Tox21 HEK293 Progesterone Receptor (PR) Antagonism Luciferase Follow-Up Assay (AID 2283938).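 Also: curve fitted upward as signal gain over DMSO baseline despite antagonist label.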 In a few lines: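 Cells are grown 5 days in charcoal-stripped-FBS assay medium, plated, left 5 h, then dosed with compound and incubated 16 h. ONE-Glo reagent is added and luminescence read after 30 min.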
The nature of assay [15]: TOX21_PR_LUC_Followup_Antagonist_viability: Viability Assessment in the Tox21 HEK293 Progesterone Receptor (PR) Antagonism Luciferase Follow-Up Assay (AID 2283940). An outline of the steps: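 Viability counter-readout: cellular ATP measured by luciferase luminescence after 16 h compound exposure at 37C of HEK293-PR-A-luc cells, which had been cultured in charcoal-stripped serum and seeded 5 h beforehand.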

Assay [16] addresses Thyroid hormone receptor alpha (Rattus norvegicus) + Thyroid hormone receptor beta (Rattus norvegicus) (UniProt P18113+P63059). Description: TOX21_TR_LUC_GH3_Agonist_Followup: Tox21 GH3 Thyroid Hormone Receptor Agonism Luciferase Follow-Up Assay (AID 2283939). An outline of the steps: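 Agonist-mode confirmatory run: 15 concentrations (5 nM to 92 uM final) on GH3 rat pituitary cells, 24 h at 37C/5% CO2, T3 as positive control. Luminescence read with ONE-Glo after 30 min.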

Assay [17] is described as follows: CEETOX_H295R_ESTRADIOL_noMTC: CeeTox H295R High-throughput Steroidogenesis Assay for Estradiol, maximum tolerated concentration (MTC) filtered results only (AID 2283919; active = hit-call score of the fitted dose curve at least 0.9, where 1 is the maximum; inactive = score below 0.9). The settings on record: actives raise or lower the signal. In a few lines:
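Readout: dansyl-derivatized estradiol quantified by LC-MS/MS in medium from H295R cells dosed 48 h (0.1% DMSO) following 48 h forskolin (10 uM) prestimulation. Gain or loss of signal fitted against DMSO; no MTC filtering applied.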

Assay [18] can be described thus: CEETOX_H295R_ESTRONE_noMTC: CeeTox H295R High-throughput Steroidogenesis Assay for Estrone, maximum tolerated concentration (MTC) filtered results only (AID 2283921; active = hit-call score of the fitted dose curve at least 0.9, where 1 is the maximum; inactive = score below 0.9). The settings on record: actives raise or lower the signal. An outline of the steps: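 Estrone in spent medium, quantified by tandem MS following dansyl chloride derivatization, after 48 h chemical exposure (0.1% DMSO) of forskolin-prestimulated (10 uM, 48 h) H295R cells; concentrations not MTC-filtered, bidirectional fit against DMSO.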

Results filed as inconclusive are left out. The source made the active and inactive calls. The calls were made as follows, unless noted: active = hit-call score of the fitted dose curve at least 0.9, where 1 is the maximum; inconclusive = response in the unintended direction; inactive = score below 0.9.

PGR (gene 5241), sequence (P06401 whole entry, looked up): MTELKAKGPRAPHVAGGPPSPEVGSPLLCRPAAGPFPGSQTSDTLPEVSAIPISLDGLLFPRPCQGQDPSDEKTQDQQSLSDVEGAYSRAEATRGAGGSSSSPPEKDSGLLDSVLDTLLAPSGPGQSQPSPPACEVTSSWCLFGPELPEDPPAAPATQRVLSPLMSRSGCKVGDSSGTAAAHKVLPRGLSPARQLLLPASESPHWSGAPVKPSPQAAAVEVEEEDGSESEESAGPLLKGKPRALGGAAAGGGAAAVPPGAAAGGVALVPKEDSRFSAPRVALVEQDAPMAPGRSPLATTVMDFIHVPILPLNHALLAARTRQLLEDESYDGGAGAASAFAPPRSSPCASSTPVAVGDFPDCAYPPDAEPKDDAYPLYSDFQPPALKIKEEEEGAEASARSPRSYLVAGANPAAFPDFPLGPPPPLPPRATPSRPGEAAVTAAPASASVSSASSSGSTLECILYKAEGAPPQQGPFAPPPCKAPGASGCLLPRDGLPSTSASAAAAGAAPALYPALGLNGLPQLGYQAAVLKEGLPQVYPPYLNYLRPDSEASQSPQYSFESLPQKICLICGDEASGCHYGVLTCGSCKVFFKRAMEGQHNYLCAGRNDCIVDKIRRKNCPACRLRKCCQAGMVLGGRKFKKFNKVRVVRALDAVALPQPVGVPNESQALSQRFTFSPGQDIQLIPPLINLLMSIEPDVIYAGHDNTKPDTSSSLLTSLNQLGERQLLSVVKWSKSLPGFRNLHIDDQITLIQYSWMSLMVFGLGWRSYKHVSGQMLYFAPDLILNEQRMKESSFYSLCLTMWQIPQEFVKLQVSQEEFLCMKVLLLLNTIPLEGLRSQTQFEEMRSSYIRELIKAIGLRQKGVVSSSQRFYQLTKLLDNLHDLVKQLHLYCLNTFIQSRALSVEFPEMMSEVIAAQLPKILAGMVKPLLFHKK
Thyroid hormone receptor alpha (Rattus norvegicus) + Thyroid hormone receptor beta (Rattus norvegicus), sequence (P63059 whole entry, looked up): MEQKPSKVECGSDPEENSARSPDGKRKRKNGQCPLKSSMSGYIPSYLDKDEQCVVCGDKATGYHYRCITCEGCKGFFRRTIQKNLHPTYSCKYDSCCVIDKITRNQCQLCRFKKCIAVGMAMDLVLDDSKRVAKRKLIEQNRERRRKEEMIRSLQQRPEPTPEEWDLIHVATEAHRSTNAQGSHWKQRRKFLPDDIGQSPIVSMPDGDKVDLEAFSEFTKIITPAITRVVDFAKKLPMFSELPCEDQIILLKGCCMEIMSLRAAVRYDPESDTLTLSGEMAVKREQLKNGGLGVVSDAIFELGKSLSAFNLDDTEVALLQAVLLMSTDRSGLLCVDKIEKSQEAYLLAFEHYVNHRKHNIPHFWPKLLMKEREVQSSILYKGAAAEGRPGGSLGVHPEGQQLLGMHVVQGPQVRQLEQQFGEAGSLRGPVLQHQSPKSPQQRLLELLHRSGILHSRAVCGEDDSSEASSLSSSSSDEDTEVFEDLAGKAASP
Thyroid hormone receptor alpha (Rattus norvegicus) + Thyroid hormone receptor beta (Rattus norvegicus), sequence (P18113 whole entry, looked up): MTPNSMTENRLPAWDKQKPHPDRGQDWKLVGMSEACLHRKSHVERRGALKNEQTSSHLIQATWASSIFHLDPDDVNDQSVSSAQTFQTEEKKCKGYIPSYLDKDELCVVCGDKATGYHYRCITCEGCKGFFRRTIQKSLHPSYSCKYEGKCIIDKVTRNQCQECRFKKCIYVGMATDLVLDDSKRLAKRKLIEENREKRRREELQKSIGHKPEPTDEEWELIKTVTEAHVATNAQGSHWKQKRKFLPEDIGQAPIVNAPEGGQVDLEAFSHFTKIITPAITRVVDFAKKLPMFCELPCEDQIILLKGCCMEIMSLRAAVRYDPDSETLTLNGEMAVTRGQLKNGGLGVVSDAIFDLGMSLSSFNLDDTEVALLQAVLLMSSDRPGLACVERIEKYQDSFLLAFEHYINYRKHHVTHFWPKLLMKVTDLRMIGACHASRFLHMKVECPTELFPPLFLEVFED

As usually defined, the AC50 is the concentration at which the activity in the assay is half-maximal. In the case of `CCOC(=O)NCCOc1ccc(Oc2ccccc2)cc1`, in [1], the AC50 is 34 µM (active).
On to `S=C(S)NCCNC(=S)S.[Mn+2].[S-]C([S-])=NCCN=C([S-])[S-].[Zn+2]`, for which the result in [1] was inactive.
The same measure, in the same setting: the value for `CCCCOC(=O)C(C)Oc1ccc(Oc2ccc(C(F)(F)F)cn2)cc1` (stereo not given) was “inactive”.
With `Oc1ccc(C(c2ccc(O)cc2)C(Cl)(Cl)Cl)cc1`, the AC50 in assay [1] is 39.9 µM (active).
Take `CCCCCOC(=O)COc1cc(N2C(=O)C3=C(CCCC3)C2=O)c(F)cc1Cl`: in [1], the result was inactive.
Regarding `CCCCC(CC)COC(=O)c1ccccc1C(=O)O` (stereo not given), the outcome in [2], in assay [3], in assay [4], in [5], in assay [6] and in [7] was inactive. The outcome in assay [8] was inactive.
`CC(C)(c1ccc(O)cc1)c1ccc(O)cc1`: the outcome (in [1]; in the assay with PGR (gene 5241) [9]; in assay [11]; in [12]; with PGR (gene 5241) [13]; in assay [15]) was inactive. The AC50 in the assay with PGR (gene 5241) [10] was 32.9 µM (active); in the assay with PGR (gene 5241) [14] it was 33.3 µM (active).
On to `CCCN(CCC)c1c([N+](=O)[O-])cc(C(F)(F)F)c(N)c1[N+](=O)[O-]`, for which the AC50 in assay [1] is 47.8 µM (active).
Same read-out and setting: the figure for `CCCCC(CC)CN1C(=O)C2C3C=CC(C3)C2C1=O` (stereo not given) is 50 µM (active).
As for `COC(=O)c1ccc(I)cc1S(=O)(=O)NC(=O)Nc1nc(C)nc(OC)n1`, the outcome in assay [16] was inactive.
With `O=C(O)c1ccccc1`, the outcome in assay [1] was inactive.
Same read-out and setting: the entry for `O=C(Nc1ccc([N+](=O)[O-])cc1Cl)c1cc(Cl)ccc1O` is “inactive”.
With `C=CCOC(Cn1ccnc1)c1ccc(Cl)cc1Cl` (stereo not given), in [1], the outcome was inactive.
Still for that read-out and setting: the entry for `CCCCOCCOCCOCc1cc2c(cc1CCC)OCO2` is “inactive”; for `CCCCOC(=O)[C@@H](C)Oc1ccc(Oc2ccc(C(F)(F)F)cn2)cc1` it is “inactive”.
For the compound `COC(=O)c1ccccc1C(=O)O`, the compound was called inactive in assay [2], in assay [3], in assay [4], in assay [5], in [6] and in assay [7]. Besides, the outcome in assay [17], in assay [8] and in assay [18] was inactive.
Consider `CCCN(CCC)C(=O)SCC`, for which the result in assay [1] and in assay [16] was inactive.
Regarding `Cc1nn(C)c(Oc2ccccc2)c1C=NOCc1ccc(C(=O)OC(C)(C)C)cc1`, in assay [1], the result was inactive.
